# Source: PubChem BioAssay AID588343 (Broad Institute, 2011)
# Screen size: about 1,200 compounds; about 650 (54%) were called active. Not shown: some 5% with an inconclusive outcome. The set was probably picked from earlier hits. The list is a sample of the results. Results with a measured potency or affinity are listed apart. Unmarked numbers belong to inactive results.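 How the source made its calls: active means signal-lowering curve whose fitted half-maximal concentration is at or below ten times the top valid dose tested; inconclusive means flat curve with 30 to 70% inhibition, or poor fit; inactive means signal increase, flat within 30%, or potency beyond limit.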
# Experiment: inhibitors of LMP1-driven NF-kB reporter, dose response, cell-based, HEK293, luciferase, cherry-pick (AID 588343);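 further: 0% = median of neutral control wells and -100% = MG132 positive control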
# Settings: HEK293 LMP1 TES2 NF-kB luciferase reporter, 16 h; series mostly up to 35 µM; activity change, negative = inhibition: at the top concentration
row,Structure (SMILES),"activity change, negative = inhibition"
1,Cc1cc(N)nc(=O)n1C1CC(O)C(CO)O1 (stereo not drawn),3.79%
2,O=C1CN(C(=O)c2ccc(F)c(S(=O)(=O)N3CCOCC3)c2)c2ccccc2N1,2.87%
3,COc1ccc(C(=O)OCC(=O)c2c[nH]c3ccccc23)cc1OC,19.4%
4,O=C(O)c1cc(=O)c2c(OCC(O)COc3cccc4oc(C(=O)O)cc(=O)c34)cccc2o1,-2.82%
5,Cc1ccc(NS(=O)(=O)c2ccc(NC(=O)C(C)Sc3ccc(Cl)cc3)cc2)c(C)c1 (stereo not drawn),-1.07%
6,COc1ccc(CNC(=O)COC(=O)[C@@H]2CCCN2C(=O)c2cccs2)cc1,12.8%
7,O=[N+]([O-])c1ccc(Cl)c(S(=O)(=O)NCC2CCCO2)c1 (stereo not drawn),-1.9%
8,CSc1ccc2c(c1)C(N1CCN(C)CC1)Cc1ccccc1S2 (stereo not drawn),26.9%
9,O=C(c1ccc(C#CC2(O)CCCCC2)cc1)N1CCN(C(c2ccccc2)c2ccccc2)CC1,12.4%
10,COCCNC(=O)NC12CC3(C)CC(C)(CC(C)(C3)C1)C2,-9.45%
11,COc1cc(CC(=O)N(c2ccccc2)c2nc(C)cs2)cc(OC)c1OC,-10.2%
12,Clc1ccc(-c2ccnc(Oc3ccc4ccccc4c3)n2)cc1,-0.802%
13,Cc1ccc(-c2cc(N)n3nc(-c4ccc(C)cc4)cc3n2)cc1,-2.58%
14,COC(=O)c1ccccc1NC(=O)CC(=O)Nc1ccccc1C(=O)OC,-4.89%
15,Cc1nc(SCC(=O)c2cccc([N+](=O)[O-])c2)n[nH]1,-9.98%
16,C[C@H](CO)N1C[C@H](C)[C@@H](CN(C)C(=O)NC2CCCCC2)Oc2c(NS(=O)(=O)c3cn(C)cn3)cccc2C1=O,-12.5%
17,NC1=NC(=O)NC1(c1ccccc1)c1ccccc1,-6.22%
18,COc1cc2nc(N3CCN(C(=O)C4CCCO4)CC3)nc(N)c2cc1OC (stereo not drawn),-3.99%
19,C[C@H](NC(=O)N1CCn2c1nc1ccccc12)C(=O)NCC1CCCO1 (stereo partly drawn),-8.38%
20,CCOC(=O)OC(C)OC(=O)[C@@H]1N2C(=O)[C@@H](NC(=O)[C@H](N)c3ccccc3)[C@H]2SC1(C)C (stereo partly drawn),33.8%
21,CSc1oc(-c2ccc(F)cc2)nc1S(=O)(=O)c1ccc(F)cc1,-11.4%
22,CC(NC(=O)CCOc1ccccc1)c1ccccc1 (stereo not drawn),18.7%
23,O=C(O)c1cn2c3c(ccc(Cl)c3c1=O)OCC2,48.2%
24,Oc1cccc(/C=N/NC(=S)NCCN2CCOCC2)c1O,9.95%
25,CN(C)CCC(c1ccccc1)c1ccccn1 (stereo not drawn),-3.57%
26,COC(=O)CN(c1ccccc1F)S(=O)(=O)c1ccc(C)cc1,1.91%

row,Structure (SMILES),"activity change, negative = inhibition"
1,CC(=O)O[C@H]1CC[C@@]2(C)C(=CC[C@H]3[C@@H]4CC[C@H](C(C)=O)[C@@]4(C)CC[C@@H]32)C1,33%
2,CN(C)/C=C/C(=O)c1ccc2noc(-c3ccccc3)c2c1,-14.1%
3,CCON1C(=O)C2(CCCCC2)C(=O)C12C=CCCC2 (stereo not drawn),14.9%
4,CCN(CC)c1ccc(NC(=O)c2cccc(F)c2)c(C)c1,-2.49%
5,CCOC(=O)CCSc1nc(N2CCOCC2)c2c(c1C#N)CC(C)(C)OC2,39.6%
6,CSc1nc(C)nc2c1c(=O)n(C)c(=O)n2C,3%
7,COCCn1c(SCc2ccc(C(=O)OC)o2)nnc1-c1c[nH]c2ccccc12,-5.45%
8,CCOc1ccc(NC(=O)CCc2nnc3ccc(N4CCC5(CC4)OCCO5)nn23)cc1,-2.59%
9,COc1ccc(C2CC(C(F)(F)F)n3ncc(C(=O)NCc4cccnc4)c3N2)cc1OC (stereo not drawn),-9.55%
10,CCCCCC(=O)NC(=S)Nc1ccc(Br)cc1C,-9.81%
11,CC(CNC1CCCCC1)OC(=O)c1ccccc1 (stereo not drawn),33.2%
12,CCC(=O)NC(=S)Nc1ccccc1C(F)(F)F,0.113%
13,CCN(C(=O)c1cccc(NC(=O)c2ccccc2)c1)C1CCCCC1,8.9%
14,COc1ccc(C(=O)N(CN2CCCC2=O)c2cc(C)on2)cc1OC,5.34%
15,O=C1OCC2=C1C(c1ccc3c(c1)OCO3)c1cc3c(cc1O2)OCO3 (stereo not drawn),-9.53%
16,CNC1(C)[C@H]2CC[C@H](C2)C1(C)C (stereo partly drawn),1.19%
17,Cc1ccc(NC(=O)/C=N/OCC(=O)NCc2ccccc2Cl)cc1,19.4%
18,COCC(=O)N(C)c1nnc(-c2ccccn2)s1,13.8%
19,Cc1cc(C)cc(C(=O)NCCC(=O)NCc2cc(=O)n(C)c(=O)n2C)c1,-6.55%
20,CCOCCCNC(=O)CN1C(=O)/C(=C\c2ccc(C)cc2)Sc2ccccc21,2.45%
21,Cc1ccc(S(=O)(=O)N2CCC[C@H]2C(=O)Nc2ccccc2C)cc1,-11.7%
22,CCN(C(=O)c1cc(OC)c(OC)c(OC)c1)C1CCCCC1,-5.54%
23,C[C@]12CC[C@@H]3c4ccc(OS(=O)(=O)O)cc4CC[C@H]3[C@@H]1CCC2=O,4.2%
24,O=c1c([N+](=O)[O-])cn(Cc2ccccc2)c(=O)n1Cc1ccccc1,20.6%
25,C[C@@]12C(=O)N(Cc3ccccc3)CC(=O)N1[C@H](/C=C/c1ccccc1)[C@@H]1C(=O)N(c3ccccc3)C(=O)[C@@H]12,14.8%
26,O=c1cc(-c2ccccc2)[nH]c2ccc(F)cc12,3.13%

row,Structure (SMILES),"activity change, negative = inhibition"
1,O=C(C1CC1)N1N=C(c2ccc(Br)cc2)CC1(O)C(F)(F)F (stereo not drawn),-10.1%
2,COc1cc(OC)cc(-c2c(C#Cc3ccsc3)c3cc(-c4cc(OC)c(OC)c(OC)c4)ccc3n2C)c1,9.2%
3,Cc1cccn2c(=O)c(C=NCCO)c(NCc3ccco3)nc12,-3.39%
4,CCCc1nc(SCC(=O)NCc2ccco2)c2c(=O)n(C)c(=O)n(C)c2n1,19.7%
5,Cc1cccc(Nc2nc(Cl)ncc2F)c1C,-11.5%
6,COc1ccccc1C=NN=Cc1ccccc1O,27.4%
7,COC(CNC(=O)c1ccc(N2CCC3(CC2)OCCO3)c([N+](=O)[O-])c1)OC,-6.61%
8,CC(=O)Nc1ccc(NC(=O)C(c2ccccc2)c2ccccc2)cc1,1.86%
9,CCOC(=O)[C@H]1[C@H]2COc3ccc(OC)cc3[C@@H]2N2C(=O)CN(C)C(=O)[C@@]12C,-6.5%
10,COc1ccc(C2=NN(C(=O)CSC3=NN4CCCC(=O)N=C4S3)C(c3cccc(OC)c3OC)C2)cc1 (stereo not drawn),5.71%
11,CCOC(=O)Nc1ccc2c(c1)N(C(=O)CN(C)C)c1ccccc1CC2,-14.1%
12,Cn1c(=O)c2c(ncn2CC(=O)Nc2cc(S(=O)(=O)N3CCCCC3)ccc2O)n(C)c1=O,12%
13,CCCN1C(=O)C2(SC(NC(C)=O)=NN2C(C)=O)c2cc(C)cc(C)c21 (stereo not drawn),-12.8%
14,CCC(C)[C@H](NC(=O)NCc1cccnc1)C(=O)OC (stereo partly drawn),9.79%
15,C=CCN1CCc2cc(O)c(O)cc2C(c2ccccc2)C1 (stereo not drawn),-0.248%
16,Cc1ccc(C)c(S(=O)(=O)N2CCN(C(=O)c3ccc(C)s3)CC2)c1,-14.8%
17,COc1ccccc1-c1ccccc1C1=CC(=O)CC(C)(C)C1=O,20.8%
18,CCOC(=O)N1CCN(C(=O)C2CCC(=O)N(Cc3ccccc3OC)C2)CC1 (stereo not drawn),7.61%
19,COc1ccc(C(=O)NCCN2CCOCC2)cc1[N+](=O)[O-],6.07%
20,CNC(=O)c1[nH]cnc1C(=O)N[C@@H](CCCCNC(=O)OC(C)(C)C)C(=O)OC(C)(C)C,34%
21,Cc1cccc(C)c1Nc1nc2ccccc2o1,2.89%
22,OCc1cc(C(O)CNCCCCCCOCCCCc2ccccc2)ccc1O (stereo not drawn),6.71%
23,COc1ccccc1NC(=O)c1c(Nc2ccccc2C)sc(C(=O)Nc2cccc(Cl)c2)c1N,3.23%
24,O=C(OCc1nc2ccccc2s1)[C@@H]1CCCN1S(=O)(=O)c1ccccc1F,8.66%
25,C[C@@H](OC(=O)c1[nH]cnc1C(=O)N1CCc2ccccc2C1)c1ccccc1,5.49%
26,CSCCC(NC(=O)c1ccco1)C(=O)OCC(=O)Nc1ncc(Cl)c(C)c1Cl (stereo not drawn),5.14%

row,Structure (SMILES),"activity change, negative = inhibition"
1,O=C(Nc1ccc(Cl)cc1)c1ccco1,2.2%
2,C[C@H]1C[C@H]2[C@@H]3CCC4=CC(=O)C=C[C@]4(C)[C@@]3(F)[C@@H](O)C[C@]2(C)[C@@]1(O)C(=O)CO,-27.3%
3,CCn1c(CCNC(=O)c2ccc(OC)cc2)nnc1SCc1ccc(Cl)cc1Cl,-10.7%
4,CCC(Oc1ccccc1)C(=O)NC1CCSC1=O (stereo not drawn),0.894%
5,CC1=C(C)C(OCCCl)N(c2cc(O)c(Cl)cc2F)C1=O (stereo not drawn),-1.48%
6,O=C(C[n+]1ccccc1)N/N=C/c1ccc(O)cc1,12.7%
7,CC(C)Cc1ccc([C@H](C)C(=O)O)cc1,10.3%
8,Cc1ccc(CNC(=O)C2CCN(S(=O)(=O)c3c(C)noc3/C=C/c3ccco3)CC2)cc1,23.8%
9,C[C@@H]1CN([C@@H](C)CO)C(=O)c2cc(NC(=O)Nc3ccccc3)ccc2O[C@H]1CN(C)C(=O)Nc1cccc2ccccc12,-8.5%
10,O=C(NN1C(=O)C2C3C=CC(C4CC34)C2C1=O)c1cccc(Cl)c1 (stereo not drawn),2.66%
11,Nc1ccc(CCNc2ncnc3c2ncn3[C@@H]2O[C@H](CO)[C@@H](O)[C@H]2O)cc1,-19.4%
12,Nc1ccn(C2CCCO2)c(=O)n1 (stereo not drawn),-9.64%
13,NC(=O)c1ncn([C@@H]2O[C@H](CO)[C@@H](O)[C@H]2O)n1,44.1%
14,CCOc1ccccc1/C=C/c1onc(C)c1S(=O)(=O)N1CCC(C(=O)N(CC)CC)CC1,-2.53%
15,COc1nc(Nc2nc3ccccc3c(=O)[nH]2)nc2ccc(C)cc12,63.8%
16,CCCC(=O)NCCCc1nc2ccccc2n1C,-6.19%
17,COc1c(S(=O)(=O)N2CCN(c3ccc(F)cc3)CC2)ccc(Cl)c1Cl,0.418%
18,O=C(CCCOc1ccccc1)N1CCN(c2ccccc2)CC1,-13.6%
19,Cc1ccc(NC(=S)Nc2cccc(S(=O)(=O)Nc3c(C)n(C)n(-c4ccccc4)c3=O)c2)cc1,-6.17%
20,Cc1cccc(NC(=O)Nc2c(C)n(C)n(-c3ccccc3)c2=O)c1C,2.9%
21,C/C(=N\NS(=O)(=O)c1ccc([N+](=O)[O-])cc1)c1cccs1,28.1%
22,O=C(CCNc1cccc(F)c1)c1cc2ccccc2o1,-15.8%
23,Cc1ccccc1CC(=O)NCc1cccnc1,2.8%
24,COc1ccc(-c2ccc3c(c2)S(=O)(=O)c2cccc(C(=O)NCc4cc(C)oc4C(F)(F)F)c2C3=O)cc1OC,64.1%
25,Cc1ccc(N2CCCCn3c2nc2c3c(=O)n(CC(=O)O)c(=O)n2C)cc1,1.98%
